Sampled rows, rich in hits. Any-hit rate of the full collection: about 2.8%.
SNCA expr inhib = Primary qHTS assay for inhibitors of alpha-synuclein gene (SNCA) expression. Potency, µM (titrated, usually from 57.2 µM), for inactives: at the top dose activity change, negative = inhibition, most hits filed as inhibitors. 140,000 compounds, 0.17% hits. HEK-293 SNCA-luciferase knock-in, luminescence, 24 h. AID 1671194, 2021;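 note: potency is the fitted concentration of half-maximal effect; plate controls were DMSO cells for no effect and cell-free wells for full effect; nearly all actives have a fitted effect of over 45% in size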
IP6K1 inh = Primary qHTS assay for small molecule inhibitors of Inositol hexaphosphate kinase 1 (IP6K1); Inositol hexakisphosphate kinase 1 (Homo sapiens), Q92551; IP6K1 kinase, ADP-Glo luminescence, 2 h; active compounds read low; activity change, % (series mostly up to about 58 µM); 140,000 compounds, 0.81% hits; AID 1645851, 2021; in the data active = activity change below about -25%; note: % is set by controls: 0 for no effect and ±100 for the full control effect
Target sequence (Q92551 whole entry, looked up): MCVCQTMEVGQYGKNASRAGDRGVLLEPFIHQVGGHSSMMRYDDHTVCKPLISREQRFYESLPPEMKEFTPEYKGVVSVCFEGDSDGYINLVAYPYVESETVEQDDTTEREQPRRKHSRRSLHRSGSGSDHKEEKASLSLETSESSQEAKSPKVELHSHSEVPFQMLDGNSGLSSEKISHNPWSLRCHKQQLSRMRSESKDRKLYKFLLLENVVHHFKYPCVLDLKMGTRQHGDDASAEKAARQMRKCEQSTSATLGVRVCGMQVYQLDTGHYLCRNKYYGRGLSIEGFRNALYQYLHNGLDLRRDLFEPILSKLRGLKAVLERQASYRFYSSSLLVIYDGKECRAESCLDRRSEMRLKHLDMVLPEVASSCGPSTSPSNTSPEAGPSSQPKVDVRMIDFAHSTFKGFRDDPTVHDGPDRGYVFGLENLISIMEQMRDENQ
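ADP-Glo luminescence measures ADP made by human IP6K1 during a 2 h RT reaction with ATP/IP6 (mix at 1.3 mM/130 uM); top library doses 57.5 and 19.1 uM final.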
HEK293 viab = GF-AFC viability counterscreen for inhibitors of alpha-synuclein gene (SNCA) expression | 150,000 compounds, 0.12% hits | HEK-293-SNCA-luc viability, GF-AFC fluorescence, 24 h | Potency, µM (series often up to 57.1 µM), without a hit: top-dose activity change, negative = cytotoxicity, actives largely listed as cytotoxic;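 note: potency is the fitted concentration of half-maximal effect; 0% = DMSO-treated cells and -100% = medium-only wells without cells; nearly all actives have a fitted effect of over 30% in size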
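Cytotoxicity counterscreen: after 24 h compound treatment of genome-edited SNCA-luciferase HEK-293 cells, live-cell protease substrate GF-AFC read by fluorescence after 30 min; activity scaled between DMSO (0%) and medium-only (-100%), curves Hill-fitted.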
KDM5B inh = Primary screen for KDM5B Histone Demethylases FDH-coupled qHTS | 220,000 compounds, 2.6% hits | Potency, µM (series often up to 57.7 µM), usual class: inhibitors | KDM5B demethylase, FDH-coupled NADH fluorescence (FDH is formaldehyde dehydrogenase) | Lysine-specific demethylase 5B (Homo sapiens), Q9UGL1 | AID 1347165, 2019; note: potency is the fitted concentration of half-maximal effect; 0% is about no effect; nearly all actives have a fitted effect of over 70% in size
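qHTS format, multiple compound concentrations. Buffer 50 mM HEPES pH 7.5/0.01% Tween-20; 200 nM KDM5BΔAP final; 10 min compound preincubation; substrate-mix levels 12.5 µM peptide, 25 µM α-KG, 0.25 mM NAD⁺; 30 min RT; ΔRFU.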
Starred values were filed as active, the others as inactive; [ ] = remark or other dose. Unless noted, calls come from the whole dose curve; as a rule, active = well fitted curve in the direction sought with a large enough effect; inconclusive = small, poorly fitted or top-dose-only effect, or another doubt; inactive = no such curve, though single readings can be large; an effect the other way counts as inactive or inconclusive.

What do the screens show for `CCCc1cc(C(=O)Nc2ccc(Br)cc2)no1`?
KDM5B inh: inactive

Results for CCS(=O)(=O)N[C@@H]1CN(C2CCOCC2)C[C@H]1CN(C)C ?
SNCA expr inhib: 17.3%; IP6K1 inh: 1.9; HEK293 viab: -12.5%; KDM5B inh: inconclusive

What do the screens show for `COC(=O)CNC(=O)c1nc(-c2ccc([S+](C)(=O)[O-])cc2)c2cnccn12`?
SNCA expr inhib: 1.7%; IP6K1 inh: -17.2; HEK293 viab: 29.1%; KDM5B inh: 25.1µM*

What do the screens show for `COCCn1cnc2ccc(-c3ccc(F)cc3)nc2c1=O`?
SNCA expr inhib: 21.5%[87.6 µM]; IP6K1 inh: -1.2; HEK293 viab: 3.8%[87.6 µM]; KDM5B inh: 35.5µM*

Results for COc1cccc(-c2noc(COC(=O)Cc3n[nH]c(=O)c4ccccc34)n2)c1 ?
KDM5B inh: inactive

How did Cc1ccc(-c2ccc3nnc(CNC(=O)Cc4ccsc4)n3n2)cc1C do in these assays?
SNCA expr inhib: -0.6%; IP6K1 inh: 0.2; HEK293 viab: -5.4%; KDM5B inh: inconclusive

Results for O=C(c1cncc(N2CCC3(CCCNC3=O)C2)n1)N1CCOCC1 (stereo unspecified) ?
SNCA expr inhib: 10.3%; IP6K1 inh: -3.8; HEK293 viab: -2.9%; KDM5B inh: inconclusive

What do the screens show for `Cc1ccc(-c2cn[nH]c2C2CCCN(C(=O)c3[nH]ncc3Cl)C2)cc1` (stereo unspecified)?
SNCA expr inhib: inconclusive; IP6K1 inh: 4.5; HEK293 viab: inconclusive; KDM5B inh: inactive

How did COc1ccccc1-c1nnc2n1C(C(=O)NCCc1ccc(Cl)cc1)CC2 (stereo unspecified) do in these assays?
SNCA expr inhib: 31.7%; IP6K1 inh: 9.6; HEK293 viab: 10.5%; KDM5B inh: inactive

What do the screens show for `CCOc1ccccc1C(=O)NCc1nnc2cc(-c3nc(C(C)C)no3)ccn12`?
SNCA expr inhib: 5.4%; IP6K1 inh: 32.9; HEK293 viab: 0.5%; KDM5B inh: 14.1µM*

What do the screens show for `COc1ccc(C(=O)N2CCC3(CC2)N=C(c2ccc(Cl)cc2)NO3)cc1`?
SNCA expr inhib: 27.2%; IP6K1 inh: -1.1; HEK293 viab: 2.0%; KDM5B inh: 31.6µM*

Results for CCCCNC(=O)c1cc(NC(=O)CC)cc2nc(C)ccc12 ?
SNCA expr inhib: -24.7%; IP6K1 inh: 11.9; HEK293 viab: -0.5%; KDM5B inh: 25.1µM*

Results for Cc1ccc(CN2CCc3nc(N4CCN(c5ncccn5)CC4)ncc3C2)cc1 ?
SNCA expr inhib: 14.2%; IP6K1 inh: -15.4; HEK293 viab: -10.4%; KDM5B inh: inconclusive

Results for COc1ccc(-c2ccc3c(c2)C(=O)N2CCN(C(=O)C4CCCCC4)C[C@@H]2C(=O)N3)cc1 ?
SNCA expr inhib: -22.4%; IP6K1 inh: -8.1; HEK293 viab: -8.6%; KDM5B inh: inconclusive

Results for Cc1ccnc(NC(=O)C2c3ccccc3C(=O)N(CC(C)C)C23CCCC3)c1 (stereo unspecified) ?
SNCA expr inhib: 4.9%; IP6K1 inh: 13.4; HEK293 viab: -18.7%; KDM5B inh: 22.4µM*

How did CCN(C(=O)c1cccs1)c1nc(-c2ccccc2)cs1 do in these assays?
KDM5B inh: inactive

Results for CC(=O)c1cccc(NC(=O)Cn2c(-c3ccc(F)cc3)nc(C)cc2=O)c1 ?
SNCA expr inhib: inconclusive; IP6K1 inh: 6.8; HEK293 viab: inconclusive; KDM5B inh: inactive

What do the screens show for `CCc1ccc(OCc2nnc(SCc3ccc(F)cc3Cl)n2CC(C)C)cc1`?
KDM5B inh: inactive

What do the screens show for `COc1cc(F)ccc1-c1cc(C(=O)NCc2ccnc(N)c2)c2c(c1)ncn2C`?
SNCA expr inhib: 0.3%[87.6 µM]; IP6K1 inh: -0.5; HEK293 viab: -15.0%[87.6 µM]; KDM5B inh: 35.5µM*

How did CCOc1ccc(-c2cc3c(=O)n(CCNC(=O)Cc4ccccc4C)ccn3n2)cc1 do in these assays?
SNCA expr inhib: 19.1%; IP6K1 inh: -2.2; HEK293 viab: -1.5%; KDM5B inh: 22.4µM*

What do the screens show for `Cn1ncc2c(C(=O)NCc3cccc(Cl)c3)cc(C(C)(C)C)nc21`?
SNCA expr inhib: -32.0%[87.6 µM]; IP6K1 inh: -3.2; HEK293 viab: 4.2%[87.6 µM]

What do the screens show for `COCCn1c(C)nnc1-c1cc(-c2cccc(OC)c2)ccn1`?
SNCA expr inhib: 26.9%[87.6 µM]; IP6K1 inh: -1.9; HEK293 viab: 12.1%[87.6 µM]; KDM5B inh: 35.5µM*

Results for Cc1noc(-c2cccn3c(CNC(=O)c4cccnc4)nnc23)n1 ?
SNCA expr inhib: 1.0%; IP6K1 inh: -5.0; HEK293 viab: 5.2%; KDM5B inh: 28.2µM*

What do the screens show for `O=C(NCC1CC1)c1noc(-c2ccccc2F)n1`?
SNCA expr inhib: 0.7%; IP6K1 inh: 4.7; HEK293 viab: -1.4%; KDM5B inh: 20µM*

Results for COc1ccc(CC(=O)NC(C)C(=O)N2CCN(c3ccccn3)CC2)cc1 (stereo unspecified) ?
SNCA expr inhib: -15.5%; IP6K1 inh: 21.6; HEK293 viab: -1.0%; KDM5B inh: 31.6µM*

How did O=C(Cn1nc2c(cc1=O)CCCCC2)NC1CCCc2c1[nH]c1ccccc21 (stereo unspecified) do in these assays?
SNCA expr inhib: -25.9%; IP6K1 inh: -7.5; HEK293 viab: -14.3%; KDM5B inh: 28.2µM*

Results for COc1ccccc1CC(=O)N[C@@H]1CN(c2ncccn2)C[C@H]1CN(C)C ?
SNCA expr inhib: 6.9%; IP6K1 inh: 12.0; HEK293 viab: 2.2%; KDM5B inh: 22.4µM*

How did Cc1ccc(NC(=O)c2cc3c(N4CCCC4)nc(C)cn3n2)cc1 do in these assays?
SNCA expr inhib: 2.1%; IP6K1 inh: 0.0; HEK293 viab: 13.1%; KDM5B inh: inconclusive

Results for CC1(CNc2ccccc2)COc2ccc(C(=O)NCCOc3ccccc3)cc2N1 (stereo unspecified) ?
SNCA expr inhib: -2.1%[87.6 µM]; IP6K1 inh: -12.3; HEK293 viab: -26.5%[87.6 µM]; KDM5B inh: 28.2µM*

Results for CCOC(=O)c1cnc2cc(Cl)c(OC)cc2c1Nc1ccc(Br)cc1C ?
SNCA expr inhib: -12.8%; IP6K1 inh: 1.1; HEK293 viab: -0.9%; KDM5B inh: inconclusive

What do the screens show for `Cc1ccccc1-c1cnc2[nH]cc(CC(=O)Nc3ccccc3)c2c1`?
SNCA expr inhib: inconclusive; IP6K1 inh: 8.2; HEK293 viab: inconclusive; KDM5B inh: 35.5µM*

How did CC(C#N)(NC(=O)CSc1ccc(F)cc1)C1CC1 (stereo unspecified) do in these assays?
KDM5B inh: inactive
